Screens: PubChem, National Center for Advancing Translational Sciences (NCATS)
rTrxR1 inhibitor – inhibitors of rat thioredoxin reductase 1. Potency, µM (series often up to 114 µM), for the others: top-dose activity change, negative = inhibition, actives largely listed as inhibitors. O89049. AID 588453. recombinant rTrxR1, NADPH fluorescence consumption, selenite substrate. 390,000 tested, 1% active; further: on the % scale 0 is the no-effect control and ±100 the full control effect; nearly all actives have a fitted effect of over 65% in size
Target sequence (O89049 whole entry, looked up): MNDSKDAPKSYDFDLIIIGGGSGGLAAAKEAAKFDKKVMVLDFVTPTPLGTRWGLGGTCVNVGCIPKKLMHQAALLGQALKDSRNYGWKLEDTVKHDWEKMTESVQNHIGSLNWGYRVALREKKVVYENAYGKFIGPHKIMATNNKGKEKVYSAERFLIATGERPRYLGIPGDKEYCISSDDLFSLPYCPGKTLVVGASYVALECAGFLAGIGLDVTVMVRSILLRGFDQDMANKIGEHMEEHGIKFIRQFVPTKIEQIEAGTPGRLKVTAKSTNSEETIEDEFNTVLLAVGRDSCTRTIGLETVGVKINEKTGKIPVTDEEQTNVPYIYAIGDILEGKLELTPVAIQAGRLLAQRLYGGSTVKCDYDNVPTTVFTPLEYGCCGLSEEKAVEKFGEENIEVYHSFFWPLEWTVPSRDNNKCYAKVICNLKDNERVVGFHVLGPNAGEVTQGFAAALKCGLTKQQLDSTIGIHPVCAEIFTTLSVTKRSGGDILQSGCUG
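Rat TrxR1 (90 nM in the dispensed reagent) was pre-reduced with 400 uM NADPH for 5 min at room temperature, then incubated with compound for 15 min. After 400 uM selenite was added, NADPH fluorescence (Ex 340/Em 450 nm) was followed for 8 min.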
Glioma ERSR ind – ER stress response induction in glioma. 420,000 tested, 0.02% active. U87-MG GRP78 promoter luciferase reporter, 16 h. AID 602332. Potency, µM, without a hit: at the top dose activation, most hits filed as activators; further: series mostly up to about 76 µM; % of control where 0% means no effect; nearly all actives have a fitted effect of over 35% in size
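Stably transfected U87-MG glioma cells carrying a GRP78-based luciferase sensor; 16 h compound incubation. Luminescence end-point read 10 min after Bright-Glo addition at room temperature.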
12-LOX inh – inhibitors of human 12S-lipoxygenase ALOX12; 580,000 tested, 1.1% active; purified 12hLO, xylenol orange hydroperoxide absorbance; Potency, µM (top dose mostly 108 µM), for the others: at the top dose activity change, negative = inhibition, hits mostly inhibitors; P18054; further: on the % scale 0 is the no-effect control and ±100 the full control effect
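Purified human 12hLO at 150 nM in 25 mM Hepes, 0.01% Triton X-100, pH 7.0, preincubated 15 min at room temperature with compound. Reaction started with 40 uM arachidonic acid, 30 min at room temperature. Hydroperoxide measured by Fe-xylenol orange, 573/405 nm absorbance ratio.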
IDH1 R132H inh – blocks human mutant IDH1 R132H enzyme | IDH1-R132H enzyme, NADPH consumption, diaphorase/resazurin fluorescence | Potency, µM (titrated, usually from 76.6 µM), for inactives: at the top dose activity change, negative = inhibition, actives largely listed as inhibitors | 390,000 tested, 0.093% active; further: on the % scale 0 is the no-effect control and ±100 the full control effect; nearly all actives have a fitted effect of over 65% in size
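IDH1-R132H (0.5 ug/mL) preincubated 30 min with compound, then NADPH (0.016 mM) and alpha-KG (2 mM) added; 80 min at RT, pH 7.5. Remaining NADPH coupled via diaphorase/resazurin to fluorescence (540/590 nm); concentration-response curves normalized to no-enzyme control.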
Apoferritin bind – binds horse apoferritin like a general anesthetic; P02791; apoferritin/1-aminoanthracene competitive binding, fluorescence; Potency, µM (series often up to 77.5 µM), for inactives: at the highest dose activity change, negative = displacement, actives largely listed as inhibitors; 350,000 tested, 0.074% active; AID 485281; further: on the % scale 0 is the no-effect control and ±100 the full control effect; nearly all actives have a fitted effect of over 20% in size
Target sequence (P02791 2-175 limits assumed): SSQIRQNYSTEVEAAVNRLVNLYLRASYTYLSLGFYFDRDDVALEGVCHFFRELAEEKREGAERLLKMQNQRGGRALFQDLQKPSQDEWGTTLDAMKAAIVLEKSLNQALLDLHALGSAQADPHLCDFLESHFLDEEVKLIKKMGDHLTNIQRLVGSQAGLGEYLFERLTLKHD
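Apoferritin-based anesthetic binding model; compound displacement of fluorescent 1-AMA measured as endpoint fluorescence after 10 minutes at room temperature, scaled to free-ligand and complex controls.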
TrxR1 substrate – substrates of rat thioredoxin reductase 1 | O89049 | purified TrxR1 substrate turnover, NADPH consumption readout | Potency, µM (top dose mostly 114 µM), without a hit: at the top dose activity change, negative = substrate turnover | 390,000 tested, 0.01% active | AID 588456; further: on the % scale 0 is the no-effect control and ±100 the full control effect; nearly all actives have a fitted effect of over 50% in size
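Rat TrxR1, dispensed at 90 nM, was prereduced with 400 uM NADPH (final) for 5 min at ~22 deg C, then incubated with compound 15 min before 400 uM selenite. A first-read NADPH fluorescence drop versus no-compound background flagged substrates.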
Starred values were filed as active, the others as inactive; i = inactive; ? = inconclusive; · = no result given; ! = a repeat was not active; [ ] = dose if it differs, or a comment. Compounds with a hit are over-represented: about 1.7% of the library has one in this group of screens. The call rests on the fitted dose curve; in most records, active means well fitted curve in the direction sought with a large enough effect; inconclusive means small, poorly fitted or top-dose-only effect, or another doubt; inactive means no such curve, though single readings can be large; an effect the other way counts as inactive or inconclusive. Potency means the concentration at half of the fitted maximal effect.

SMILES	rTrxR1 inhibitor	Glioma ERSR ind	12-LOX inh	IDH1 R132H inh	Apoferritin bind	TrxR1 substrate
COc1ccc(CN2CCc3nc(C(C)C)nc(-c4ccc(O)cc4)c3C2)cc1	·	·	33%	·	·	·
Cc1ccc(Cl)cc1NC(=O)Cn1cccc1-c1nc(-c2ccccc2)no1	·	·	-2%	·	·	·
Cc1nc(NC2CC2)sc1C(=O)NC1CCCC1	·	·	11%	·	·	·
Cc1cc(Cl)ccc1OCCCc1n[nH]c(=S)n1C	·	·	22µM*	·	·	·
CN1CC2(CCN(C(=O)c3cc4ccccc4[nH]3)CC2)CC1C(=O)N1CCOCC1 (centres undefined)	·	·	-8%	·	·	·
Cc1ccc(/C=C/C(=O)Nc2ccc(N(C)C)cc2)o1	-15%	3%	?	4%	-20%	-7%
CCOC(=O)COn1c(=O)c(-c2ccc(C)cc2)[n+]([O-])c2ccccc21	3%	6%	?	7%	5%	-4%
COc1ccc(N2C(=O)C(C)CS2(=O)=O)cc1S(=O)(=O)NCc1ccco1 (centres undefined)	·	·	-15%	·	·	·
CCCc1nc(C(=O)N2CCOCC(O)(CN3CCCC3)C2)cs1 (centres undefined)	·	·	84%	·	·	·
CN(C)Cc1c(O)ccc2c3c(c(=O)oc12)CCCCC3	?	-3%	8%	2%	i	i
CCc1c(C)sc(NC(=O)C(F)(F)C(F)(F)C(F)(F)C(F)(F)F)c1C#N	·	·	10µM*	·	·	·
CC(C)C(=O)NC(=S)/C=C1/N(C)c2ccccc2C1(C)C	-4%[57.1 µM]	-3%	35µM*	8%	-9%	-12%
C=CCN(Cc1cccs1)C(=O)Cc1n[nH]c(=O)c2ccccc12	·	·	1%	·	·	·
O=S(=O)(NCc1ccccc1)c1ccc(NC(=S)NCc2ccco2)cc1	-20%	-2%	?	-5%	8.9µM*	-6%
CN1/C(=C/C(=S)NC(=O)C2CCC2)C(C)(C)c2ccccc21	2%[57.1 µM]	-3%	?	2%	-19%	-17%
O=c1[nH]c2ccc(-c3csc(NC4CCCC4)n3)cc2[nH]1	·	·	35µM*	·	·	·
O=C(CSc1ccc(-c2ccco2)nn1)N1CCCCC1	-66%	1%	14%	5%	-14%	7%[57.1 µM]
S=c1sscc1-c1ccccc1	-23%	-1%	5.6µM*	-2%	·	-3%
COc1ccc(C[C@H](NC(=O)[C@@]2(O)C[C@@H](O)[C@H](O)[C@@H](NC(=O)CS(=O)(=O)c3ccccc3)C2)C(N)=O)cc1	·	·	4%	·	·	·
O=C(O)C(Cc1ccccc1)N1C(=O)/C(=C/C=C/c2ccco2)SC1=S (centres undefined)	20µM*	-2%	5.6µM*	-3%	-9%	-14%
CC(=NNC(=S)Nc1ccc(C)cc1)c1ccccn1	?	?	?	0%	·	-11%
Cc1cccc(CSCc2ccc(-c3nc(-c4ccc(Br)cc4)no3)o2)c1	·	·	3.5µM*	·	·	·
O=C(NC(=S)Nc1nc2c(s1)CCCC2)c1ccccc1	5%	6%	-7%	7%	-3%	-2%
CC1CCCCC1NC(=S)Nc1ccc(SC(F)F)cc1 (centres undefined)	-4%[57.1 µM]	-2%	32µM*	1%	-22%	-10%
Cc1ccccc1Nc1nc(-c2sc(NC(=O)c3ccco3)nc2C)cs1	-12%	1%	7.9µM*	-5%	-15%	-13%
SMILES	rTrxR1 inhibitor	Glioma ERSR ind	12-LOX inh	IDH1 R132H inh	Apoferritin bind	TrxR1 substrate
CO[C@H]1C(=O)N(C(C)C)[C@H]1C1CCN(C(=O)c2cnn(C)c2)CC1	·	·	28%	·	·	·
O=C(OCc1ccc(F)cc1)c1ccc2c(c1)-c1ccccc1C2=O	1%	-2%	13%	1%	-12%	2%
COc1cc2c(cc1OC)-c1cc(NCc3ccccn3)nc(=O)n1CC2	-34%	-8%	7.9µM*	?	5%	40%
Cc1cccc(/C=N/n2c(COc3ccccc3)n[nH]c2=S)c1	-16%	4%	40µM*	3%	-7%	-7%
S=c1[nH]nc(-c2ccccc2Cl)n1Cc1ccccc1	4%[57.1 µM]	-2%	?	7%	?	6%[57.1 µM]
Cc1ccc(Cl)cc1-n1ncc2c(N3CCN(Cc4ccccc4)CC3)ncnc21	-9%[57.1 µM]	-1%	-27%	12%	-2%	-12%[57.1 µM]
CC1CCc2sc(C(=O)N/N=C3/CCCCc4ccccc43)cc2C1 (centres undefined)	·	·	1.3µM*	·	·	·
Cc1cccc(N2CCN(CC(O)COc3ccc4ccccc4c3)CC2)c1 (centres undefined)	-10%[2.29 µM]	-1%	1%	-5%	·	-3%[2.29 µM]
Cc1ccc(Sc2c([N+](=O)[O-])ncn2C)cc1	?	6%	2%	3%	?	1%
CN(C)C(=S)NC(=S)Nc1ccc2ccccc2c1	0%[11.4 µM]	0%	35µM*	20%	·	10%[11.4 µM]
COc1ccc(CN2CCc3nc(C(=O)NCc4ccncc4)oc3CC2)cc1OC	·	·	1%[176 µM]	·	·	·
CCN1C(=S)N[C@@H](c2cccc(F)c2)C(C(=O)OC)=C1C	8%	-1%	?	-14%	?	-2%
CCSc1nc2c([nH]1)c(=O)n(C)c(=S)n2C	-4%[2.29 µM]	-5%	10µM*	3%	·	0%[2.29 µM]
Cc1cc(C)cc(NCc2cc3c(cc2[N+](=O)[O-])OCO3)c1	-3%	-4%	-19%	7%	16µM*	2%
c1ccc(-c2csc(Nc3ccc4c(c3)OCO4)n2)cc1	·	-5%	3.5µM*!	·	·	·
O=C(Nc1ccccn1)C(=O)Nc1ccccn1	-2%	-10%	-13%	-2%	4%	-7%
CN(CCCN(Cc1ccc(Cl)cc1)c1ccc(Br)cn1)C(=S)NCCCc1cnc[nH]1	1%	-7%	·	·	·	-5%
NC(=O)/C=C\C(=O)Nc1cccc(C(F)(F)F)c1	25µM*	-2%	9%	14%	-14%	11%
COc1nccc(-c2c(-c3ccc(F)cc3)ncn2C2CCNCC2)n1	·	·	-14%[57.4 µM]	·	·	·
CCc1oc2ccccc2c1C(=O)c1cc(Br)c(O)c(Br)c1	-2%	-1%	45µM*!	8%	-8%	-7%
CC(C)c1c(O)c(-c2cc3c(c(C(C)C)c2O)CCC2C(C)(C)CCC[C@@]32C)cc2c1CCC1C(C)(C)CCC[C@@]21C (some centres undefined)	·	-3%	·	·	5%	·
O=C(c1ccc(N2CC3CC(C2)[C@H]2CCCC(=O)N2C3)nc1)N1CCC(N2CCCCC2)CC1 (some centres undefined)	·	·	20%	·	·	·
CNC(=O)[C@@H](C1CCCCC1)N1CCC[C@H]1C(=O)N1CCN(CCOC)CC1	·	·	16µM*	·	·	·
Cc1ccc(CN(C)C(=O)C2CCC(=O)N(CCc3ccccc3)C2)o1 (centres undefined)	40µM*	8%	11%	6%	-9%	9%
CCOc1ccc(Br)cc1CNCCSc1nnnn1-c1ccccc1	18%	32µM*	5%	20%	-6%	2%
CC(Cn1cncn1)Nc1ccc(-c2nc(Cc3ccc(F)cc3)no2)cn1 (centres undefined)	·	·	69%	·	·	·
O=C(O)Cn1ccc2cc(OCCc3cccc(-c4ccc(Cl)cc4)c3)cnc21	·	·	45µM*	·	·	·
